The source of these data is PubChem BioAssay (NCI).

Compounds without any hit were thinned out: in the full panel of roughly 83,000, 20% have a hit.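 Values shown are percent growth following 48 h exposure of cells in 96-well plates to a single concentration of compound; below 10 was considered active.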 Calls of active or inactive are those of the source.

For the first experiment, the system named is SK-MEL-28 melanoma. Put plainly: NCI-60 one-dose screen, 48 h (100 = growth as untreated, 0 = no growth, -100 = all killed). As to conditions: 10 µM.
Regarding `COc1cc(Cl)cc(-c2nn(-c3cccc(NC(=O)Nc4ccc(Cl)c(Cl)c4)c3)cc2-c2ccncc2)c1`, the growth is 23.2% (inactive).

Regarding `COc1cc2cc3c(nc2cc1OC)CCN3Cc1ccc(NC(=O)c2ccc(Cl)c(C(F)(F)F)c2)cc1`, the growth is 97.9% (inactive).

On to `CCOC(=O)N1C/C(=C/c2ccc(Cl)cc2)C(=O)/C(=C/c2ccc(Cl)cc2)C1`, for which the growth was 105% (inactive).

As for `c1ccc(CSc2nnc3c4c5c(sc4nc(-c4cccnc4)n23)CCCCCC5)cc1`, the growth was 49.2% (inactive).

As to `Cc1cc2ccccc2nc1-c1ccccc1F`, the growth was 116% (inactive).

For `COc1ccc(S(=O)(=O)Nc2c(/C=C\c3cc(OC)c(OC)c(OC)c3)ccc(OC)c2O)cc1`, the growth was 58.2% (inactive).

`N=C(N)c1ccc(-c2ccc(-c3cccs3)s2)s1`: the growth was -94.7% (active).

As for `CSc1cc(SC)ncn1`, the growth was 102% (inactive).

For `Cn1c(C(N)=O)cc2c1-c1nc(Nc3ccccc3)ncc1CCC2`, the growth was 68.7% (inactive).

`CCOC(=O)N/N=C\C(C)=N\NC(=O)OCC`: the growth was 103% (inactive).

`Nc1cc2c(cc1Cl)-c1ccc([N+](=O)[O-])cc1/C2=N\O`: the growth was 109% (inactive).

For the molecule `Cc1cccc(C)c1NC(=O)c1sc2nc3c(cc2c1N)C(=O)CCC3`, the growth is 81.3% (inactive).

On to `Cc1cc(C)c(CCc2cc(C)c(C)cc2C)cc1C`, for which the growth is 108% (inactive).

Regarding `CCN1CCC(CCOC)(CN2c3ccccc3Sc3ccc(Cl)cc32)C1` (stereo not drawn), the growth was 58.2% (inactive).

For the molecule `COc1ccc(OC)c(/C=C/c2nc(SCc3ccccc3)n(-c3ccc(Cl)cc3)n2)c1`, the growth was 71.5% (inactive).

Consider `CN1CCC(CNc2cc(C3(C(=O)Nc4cc(C(=O)Nc5ccc(Cl)c(C(F)(F)F)c5)ccc4F)CC3)ncn2)CC1`, for which the growth is -54.7% (active).

Turning to `Cc1ccc(NC(=O)NC2CCCCC2)cc1`, the growth was 104% (inactive).

Take `CC1CN(Cc2ccccc2)C(=O)NC1=O` (stereo not drawn): the growth was 114% (inactive).

For `COc1cc(Cc2cc(-c3ccc(Cl)cc3)n[nH]c2=O)ccc1O`, the growth is 122% (inactive).

In the case of `CN(C)CCNC(=O)c1cccn2c(=O)c3cc4ccccc4cc3nc12`, the growth is -25.8% (active).

Turning to `CC(=O)CSC(C)=O`, the growth was 95.6% (inactive).

Consider `c1ccc(C(NC2CC3CCC2C3)c2ccccc2)cc1` (stereo not drawn), for which the growth is 110% (inactive).

Take `CC(C)=CCc1cc(O)cc2c1OC(C=C(C)C)C1=C2C(=O)C2=C(C1=O)S(=O)(=O)CCN2` (stereo not drawn): the growth is 36.8% (inactive).

In the case of `COc1cc2c(cc1OCCCN1CCN(c3ncnc4ccccc34)CC1)N=CC1CCCN1C2=O` (stereo not drawn), the growth was -9.59% (active).

In the case of `Cc1cccc(Cl)c1NC(=O)c1ccc2nc(NC(=O)NC3CCN(C)CC3)sc2c1`, the growth was 108% (inactive).

As for `CCOC(=O)c1ccc(NC(=O)Nc2ncc(Cl)cc2Cl)cc1`, the growth was 106% (inactive).

On to `COc1cc(-c2nc(-c3nnc(-c4ccccc4Cl)o3)c3ccccn23)cc(OC)c1OC`, for which the growth is 94.6% (inactive).

Take `Nc1nc(N)c(NC(=O)CNc2ccc(C(=O)O)cc2)c(N)n1`: the growth is 97.9% (inactive).

On to `COc1cc(-c2cc(C(=O)N3CCN(C(=O)c4ccccc4NCc4cccs4)CC3)nc3cc(-c4ccccc4)nn23)cc(OC)c1OC`, for which the growth was 81.5% (inactive).

On to `COc1ccc(NC(=O)CSc2nc3ccccc3c(=O)n2CCc2ccccc2)cc1`, for which the growth is 91.6% (inactive).

On to `COc1ccc(-c2nc3sc(C4CC4)nn3c2/C=C2/C(=O)Nc3ccc(OC)cc32)cc1`, for which the growth is 24.9% (inactive).

Take `O=C(Nc1cccc(Br)c1)c1cc(=O)[nH]c2ccccc12`: the growth was 107% (inactive).

For the molecule `FC(F)(F)c1ccc2nc(-c3nc(-c4ccccc4)n4ccccc34)[nH]c2c1`, the growth was 98.4% (inactive).

In the case of `Cc1cc(N(CCCNc2ccnc3cc(Cl)ccc23)Cc2cccs2)nc(Cl)n1`, the growth is 81.5% (inactive).

As for `O=C1C(c2ccccc2)C2C=CC(C2)N1O` (stereo not drawn), the growth was 118% (inactive).

With `CN1c2ccccc2[C@]2(Cc3ccccc3)Cc3ccccc3N[C@H]12`, the growth was 99.7% (inactive).

For `CC1(C)CCC(=NNC(N)=S)CC1`, the growth is 115% (inactive).

In the case of `N=C(N)c1ccc(-c2ccc(-c3ccccc3)o2)nc1`, the growth is 96.2% (inactive).

Take `O=c1[nH]c(-c2ccc(Cl)cc2)nc2sc3c(c12)CCCC3`: the growth is 107% (inactive).

The subject of the next experiment is SK-MEL-2 melanoma. The description is as above. Conditions: 10 µM.
As to `COc1cc(Cl)cc(-c2nn(-c3cccc(NC(=O)Nc4ccc(Cl)c(Cl)c4)c3)cc2-c2ccncc2)c1`, the growth was -32.1% (active).

`COc1cc2cc3c(nc2cc1OC)CCN3Cc1ccc(NC(=O)c2ccc(Cl)c(C(F)(F)F)c2)cc1`: the growth was 108% (inactive).

As to `CCOC(=O)N1C/C(=C/c2ccc(Cl)cc2)C(=O)/C(=C/c2ccc(Cl)cc2)C1`, the growth is 84.7% (inactive).

Turning to `c1ccc(CSc2nnc3c4c5c(sc4nc(-c4cccnc4)n23)CCCCCC5)cc1`, the growth is 16.5% (inactive).

Take `Cc1cc2ccccc2nc1-c1ccccc1F`: the growth was 111% (inactive).

For `COc1ccc(S(=O)(=O)Nc2c(/C=C\c3cc(OC)c(OC)c(OC)c3)ccc(OC)c2O)cc1`, the growth is 3.84% (active).

`N=C(N)c1ccc(-c2ccc(-c3cccs3)s2)s1`: the growth was -0.961% (active).

For the molecule `CSc1cc(SC)ncn1`, the growth is 100% (inactive).

For the molecule `Cn1c(C(N)=O)cc2c1-c1nc(Nc3ccccc3)ncc1CCC2`, the growth was 46% (inactive).

Regarding `CCOC(=O)N/N=C\C(C)=N\NC(=O)OCC`, the growth is 111% (inactive).

Take `Nc1cc2c(cc1Cl)-c1ccc([N+](=O)[O-])cc1/C2=N\O`: the growth was 106% (inactive).

As to `Cc1cccc(C)c1NC(=O)c1sc2nc3c(cc2c1N)C(=O)CCC3`, the growth was 69.7% (inactive).

On to `Cc1cc(C)c(CCc2cc(C)c(C)cc2C)cc1C`, for which the growth was 109% (inactive).

Take `CCN1CCC(CCOC)(CN2c3ccccc3Sc3ccc(Cl)cc32)C1` (stereo not drawn): the growth was 88.5% (inactive).

In the case of `COc1ccc(OC)c(/C=C/c2nc(SCc3ccccc3)n(-c3ccc(Cl)cc3)n2)c1`, the growth was 69.2% (inactive).

Consider `CN1CCC(CNc2cc(C3(C(=O)Nc4cc(C(=O)Nc5ccc(Cl)c(C(F)(F)F)c5)ccc4F)CC3)ncn2)CC1`, for which the growth was -57.2% (active).

`Cc1ccc(NC(=O)NC2CCCCC2)cc1`: the growth was 92% (inactive).

On to `CC1CN(Cc2ccccc2)C(=O)NC1=O` (stereo not drawn), for which the growth is 102% (inactive).

As to `COc1cc(Cc2cc(-c3ccc(Cl)cc3)n[nH]c2=O)ccc1O`, the growth is 117% (inactive).

`CN(C)CCNC(=O)c1cccn2c(=O)c3cc4ccccc4cc3nc12`: the growth was -65.9% (active).

For `CC(=O)CSC(C)=O`, the growth is 116% (inactive).

Take `c1ccc(C(NC2CC3CCC2C3)c2ccccc2)cc1` (stereo not drawn): the growth was 89.6% (inactive).

`CC(C)=CCc1cc(O)cc2c1OC(C=C(C)C)C1=C2C(=O)C2=C(C1=O)S(=O)(=O)CCN2` (stereo not drawn): the growth is 28.8% (inactive).

Consider `COc1cc2c(cc1OCCCN1CCN(c3ncnc4ccccc34)CC1)N=CC1CCCN1C2=O` (stereo not drawn), for which the growth is 6.33% (active).

For `Cc1cccc(Cl)c1NC(=O)c1ccc2nc(NC(=O)NC3CCN(C)CC3)sc2c1`, the growth is 126% (inactive).

In the case of `CCOC(=O)c1ccc(NC(=O)Nc2ncc(Cl)cc2Cl)cc1`, the growth is 102% (inactive).

`COc1cc(-c2nc(-c3nnc(-c4ccccc4Cl)o3)c3ccccn23)cc(OC)c1OC`: the growth is 79% (inactive).

As for `Nc1nc(N)c(NC(=O)CNc2ccc(C(=O)O)cc2)c(N)n1`, the growth was 102% (inactive).

With `COc1cc(-c2cc(C(=O)N3CCN(C(=O)c4ccccc4NCc4cccs4)CC3)nc3cc(-c4ccccc4)nn23)cc(OC)c1OC`, the growth was 68.4% (inactive).

Take `COc1ccc(NC(=O)CSc2nc3ccccc3c(=O)n2CCc2ccccc2)cc1`: the growth is 121% (inactive).

As for `COc1ccc(-c2nc3sc(C4CC4)nn3c2/C=C2/C(=O)Nc3ccc(OC)cc32)cc1`, the growth was 49.6% (inactive).

Turning to `O=C(Nc1cccc(Br)c1)c1cc(=O)[nH]c2ccccc12`, the growth is 56.6% (inactive).

Turning to `FC(F)(F)c1ccc2nc(-c3nc(-c4ccccc4)n4ccccc34)[nH]c2c1`, the growth is 81.6% (inactive).

Regarding `Cc1cc(N(CCCNc2ccnc3cc(Cl)ccc23)Cc2cccs2)nc(Cl)n1`, the growth was 64.7% (inactive).

For `O=C1C(c2ccccc2)C2C=CC(C2)N1O` (stereo not drawn), the growth was 103% (inactive).

In the case of `CN1c2ccccc2[C@]2(Cc3ccccc3)Cc3ccccc3N[C@H]12`, the growth is 95% (inactive).

For the molecule `CC1(C)CCC(=NNC(N)=S)CC1`, the growth was 130% (inactive).

Consider `N=C(N)c1ccc(-c2ccc(-c3ccccc3)o2)nc1`, for which the growth is 109% (inactive).

As for `O=c1[nH]c(-c2ccc(Cl)cc2)nc2sc3c(c12)CCCC3`, the growth is 102% (inactive).
